# Results filed as inconclusive are left out. A call without a number means that no potency is given here. Activity calls are given as the source filed them. Unless noted, the call rests on the fitted dose curve; in most records, active means well fitted curve in the direction sought with a large enough effect; inconclusive means small, poorly fitted or top-dose-only effect, or another doubt; inactive means no such curve, though single readings can be large; an effect the other way counts as inactive or inconclusive.
# Tests used:
# [1] = biological target: Luciferin 4-monooxygenase (Photinus pyralis) (UniProt P08659); assay: Biochemical firefly luciferase enzyme assay for NPC (AID 624030);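 further: purified P. pyralis luciferase at 10 nM with luciferin and ATP substrate; series mostly up to about 59 µM; nearly all actives have a fitted effect of over 70% in size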
# Method in brief: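 Direct inhibition of firefly luciferase enzyme (10 nM final, 50 mM Tris Acetate) assessed by luminescence within 5 minutes. Percent activity scaled between DMSO and PTC124 positive control, with concentration-effect curves classified by fit quality and response.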
# [2] = S16 Schwann cell PMP22 intronic element firefly luciferase assay (AID 624032); further: nearly all actives have a fitted effect of over 30% in size; further: potency means the concentration at half of the fitted maximal effect
# Method in brief: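 Luciferase reporter of PMP22 intronic-element expression in stably transfected S16 rat Schwann cells, read by ONE-Glo luminescence after 24 h compound exposure at 37 C. Activity scaled between DMSO (0%) and positive-control PTC124; concentration-effect curves quality-classified.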
# [3] = S16 Schwann cell PMP22 intronic element beta-lactamase assay (AID 624044; calls by dose curve; further: nearly all actives have a fitted effect of over 15% in size; further: potency means the concentration at half of the fitted maximal effect)
# Method in brief: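 Rat S16 Schwann cells with beta-Lac driven by a PMP22 intronic element, compound-treated 24 h at 37 °C. LiveBLAzer FRET B/G read: 460 nm normalized to potassium clavulanate vs DMSO; 535 nm FRET as viability; concentration-effect curves classified.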
# [4] = biological target: Glucocorticoid receptor (Homo sapiens) (UniProt P04150); assay: qHTS assay for small molecule antagonists of glucocorticoid receptor signaling (AID 588533; active means well fitted inhibition curve with a large enough effect in the signal ratio, with a control signal flat, not every such curve was filed as active; the % refers to the signal ratio;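 further: cells stimulated with 2 nM dexamethasone as agonist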; further: potency means the concentration at half of the fitted maximal effect)
# Method in brief: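 Antagonist-mode qHTS: compound titrations added to GRE-bla HeLa cells, then dexamethasone 2 nM final; 18 h, 37 C. CCF4 FRET fluorescence normalized to dexamethasone and DMSO; IC50 from Hill fit.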
# [5] = qHTS assay for small molecule antagonists of peroxisome proliferator-activated receptor delta signaling (AID 588535; active means well fitted inhibition curve with a large enough effect in the signal ratio, with a control signal flat, not every such curve was filed as active; the % refers to the signal ratio;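 on max response: cells co-treated with a PPAR-delta agonist as stimulator during compound exposure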); settings: HEK293T PPARd-UAS-bla, beta-lactamase FRET ratio, 18 h; 460 nm channel
# Method in brief: (§1)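 HEK293T PPAR-delta-UAS-bla cells, 4000/well, 2% charcoal/dextran FBS; 5 h 37 C; cpd titration; 18 h 37 C; CCF4 2 h RT; FI 460/530 nm; Hill fit → IC50, efficacy.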
# [6] = biological target: Peroxisome proliferator-activated receptor delta (Homo sapiens) (UniProt Q03181); assay: as above
# Method in brief: as §1
# [7] = biological target: Peroxisome proliferator-activated receptor gamma (Homo sapiens) (UniProt P37231); assay: qHTS assay for small molecule agonists of peroxisome proliferator-activated receptor gamma signaling (AID 588536; active means well fitted curve in the direction sought with a large enough effect in the signal ratio, with a control signal flat, not every such curve was filed as active; the % refers to the signal ratio)
# Method in brief: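 PPAR-gamma-UAS-bla HEK293 cells in medium with 1% charcoal/dextran-treated FBS were exposed to compounds for 16 h at 37 C. Beta-lactamase activity was read with CCF4 substrate (405 nm excitation, 460/530 nm emission).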
# [8] = biological target: Peroxisome proliferator-activated receptor gamma (Homo sapiens) (UniProt P37231); assay: qHTS assay for small molecule antagonists of peroxisome proliferator-activated receptor gamma signaling (AID 588537; active means well fitted inhibition curve with a large enough effect in the signal ratio, with a control signal flat, not every such curve was filed as active; the % refers to the signal ratio;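 further: reporter cells co-stimulated with 50 nM rosiglitazone agonist during compound treatment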)
# Method in brief: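 Antagonist mode, beta-lactamase reporter in HEK293; charcoal/dextran FBS 1%; 3000 cells/well, 37 C 6-6.5 h; cpd titration + rosiglitazone 50 nM final, 16 h 37 C; CCF4, 2 h RT; 460/530 nm; Hill fit → IC50, efficacy.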
# [9] = biological target: Vitamin D3 receptor (Homo sapiens) (UniProt P11473); assay: qHTS assay for small molecule antagonists of vitamin D receptor signaling (AID 588541; calls by dose curve;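 further: receptor activated by calcitriol during compound treatment; series mostly up to about 77 µM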)
# Method in brief: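 Antagonist-mode beta-lactamase reporter assay: HEK293T VDR-UAS-bla cells were exposed to titrated compound alongside 1-alpha,25-dihydroxyvitamin D3 at 3 nM final for 16 h. Values were normalized to the 50 nM agonist control and DMSO basal, with IC50 and efficacy from Hill equation fits.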
# [10] = biological target: Vitamin D3 receptor (Homo sapiens) (UniProt P11473); assay: qHTS assay for small molecule agonists of vitamin D receptor signaling (AID 588543; calls by dose curve)
# Method in brief: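 β-lactamase reporter, VDR-UAS-bla HEK293T, agonist mode. Cells plated 5 h at 37 °C, compound titration 16 h at 37 °C, CCF4 dye 2 h RT, ratio 460/530 nm. Hill fit → EC50, efficacy vs 50 nM 1α,25-(OH)2D3.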
# [11] = qHTS assay for small molecule agonists of retinoid X receptor alpha signaling (AID 588544; calls by dose curve); settings: HEK293T RXRa-UAS-bla, beta-lactamase reporter, 18 h; 530 nm emission
# [12] = biological target: Retinoic acid receptor RXR-alpha (Homo sapiens) (UniProt P19793); assay: as above
# [13] = qHTS assay for small molecule antagonists of retinoid X receptor alpha signaling (AID 588546; active means well fitted inhibition curve with a large enough effect in the signal ratio, with a control signal flat, not every such curve was filed as active; the % refers to the signal ratio;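 further: cells stimulated with 9-cis-retinoic acid as agonist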); settings: HEK293T RXRa-UAS-bla, beta-lactamase ratio, antagonist mode; measured here: W530 green channel, cytotoxicity proxy
# Method in brief: (§2)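 Beta-lactamase reporter inhibition, read as CCF4 fluorescence ratio (ex 405, em 460/530 nm) after 2 h at RT. HEK293T UAS-bla cells, 2500/well, were stimulated with 9-cis-RA at 500 or 100 nM final alongside test compound for 18 h at 37 C.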
# [14] = biological target: Retinoic acid receptor RXR-alpha (Homo sapiens) (UniProt P19793); assay: as above; settings: HEK293T RXRa-UAS-bla, beta-lactamase ratio, antagonist mode
# Method in brief: as §2
# [15] = biological target: Thyroid hormone receptor beta (Homo sapiens) (UniProt P10828); assay: qHTS assay for small molecule antagonists of thyroid hormone receptor beta signaling (AID 588547; active means well fitted inhibition curve with a large enough effect in the signal ratio, with a control signal flat, not every such curve was filed as active; the % refers to the signal ratio;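 further: cells stimulated with 0.4 nM T3 agonist during compound exposure; series mostly up to about 77 µM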); settings: TR-UAS-bla HEK293, beta-lactamase ratio, antagonist mode, 18 h
# Method in brief: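 Inhibition of T3-driven (0.4nM final) beta-lactamase reporter activity was measured over 0.59 nM to 92 uM compound after 18 h at 37 C. The cells were GripTite HEK293 TR-UAS-bla in charcoal/dextran-stripped serum, with CCF4 ratio read-out and IC50 from Hill fits.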
# [16] = biological target: Voltage-gated inwardly rectifying potassium channel KCNH2 (Homo sapiens) (UniProt Q12809); assay: qHTS Assay for Small Molecule Inhibitors of the Human hERG Channel Activity (AID 588834);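 further: top concentration of the series differs between compounds; lower thallium flux fluorescence means stronger hERG block; nearly all actives have a fitted effect of over 50% in size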
# Method in brief: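 Concentration-response qHTS measuring drop in thallium-sensitive dye signal. U2OS cells carrying BacMam hERG; compound exposure ~10 min, then stimulation buffer and 2 min read at 1 sec intervals.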
# [17] = biological target: Thyroid hormone receptor beta (Homo sapiens) (UniProt P10828); assay: qHTS assay for small molecule agonists of thyroid hormone receptor beta signaling (AID 588545; calls by dose curve)
# Method in brief: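 Agonist-mode beta-lactamase reporter assay, HEK 293 cells, 2% charcoal/dextran FBS; cells plated 4 hrs, compound 18 hrs at 37 C, CCF4 2 hrs RT. Normalized to 10 nM T3 (100%) and DMSO (0%); Hill fit gives EC50, efficacy.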
# [18] = S16 Schwann cell viability assay (CellTiter-Glo assay) (AID 624031);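 further: cellular ATP luminescence as a viability measure; series mostly up to about 58 µM; nearly all actives have a fitted effect of over 70% in size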
# Method in brief: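 Luminescent ATP read-out (CellTiter-Glo) after 24 h compound exposure of native S16 rat Schwann cells at 37 °C. Signals were normalized between cell-free wells and DMSO-treated cells, set as 0% activity.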
# [19] = biological target: Glutaminase kidney isoform, mitochondrial (Homo sapiens) (UniProt O94925); assay: qHTS for Inhibitors of Glutaminase (GLS): LOPAC Validation (AID 624146);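 further: glutamate product detected by oxidase and peroxidase coupled Amplex red fluorescence gain; series mostly up to about 46 µM; nearly all actives have a fitted effect of over 60% in size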
# Method in brief: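 hKGA in 45 mM KH2PO4 pH 8.2, 0.02% Tween-20 with pin-transferred compounds; 1 mM L-glutamine (stock) plus glutamate oxidase/HRP/Amplex Red coupling added. Fluorescence read initially and after 30 min at RT.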
# [20] = qHTS of Trypanosoma Brucei Inhibitors: LOPAC Validation (AID 624147)
# Method in brief: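 Enzyme and substrate buffer are dispensed first and compound is pin-transferred. ADP at 130 uM final then starts the reaction, which runs 45 min at room temperature. Detection reagent is added for 10 min before luminescence is imaged.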
# Sequence of Thyroid hormone receptor beta (Homo sapiens) (P10828 whole entry, looked up): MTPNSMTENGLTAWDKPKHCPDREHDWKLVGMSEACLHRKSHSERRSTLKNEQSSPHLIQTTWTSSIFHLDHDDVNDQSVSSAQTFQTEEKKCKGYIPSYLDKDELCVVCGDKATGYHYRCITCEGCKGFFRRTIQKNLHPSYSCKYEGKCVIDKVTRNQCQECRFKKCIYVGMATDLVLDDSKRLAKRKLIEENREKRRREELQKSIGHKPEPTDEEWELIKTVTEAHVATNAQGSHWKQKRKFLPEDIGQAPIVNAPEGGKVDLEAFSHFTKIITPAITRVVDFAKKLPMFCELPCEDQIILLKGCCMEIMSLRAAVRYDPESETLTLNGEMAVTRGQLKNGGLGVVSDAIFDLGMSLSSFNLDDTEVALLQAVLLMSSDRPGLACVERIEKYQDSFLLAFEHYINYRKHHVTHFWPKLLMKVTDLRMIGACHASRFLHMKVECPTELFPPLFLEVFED
# Sequence of Vitamin D3 receptor (Homo sapiens) (P11473 whole entry, looked up): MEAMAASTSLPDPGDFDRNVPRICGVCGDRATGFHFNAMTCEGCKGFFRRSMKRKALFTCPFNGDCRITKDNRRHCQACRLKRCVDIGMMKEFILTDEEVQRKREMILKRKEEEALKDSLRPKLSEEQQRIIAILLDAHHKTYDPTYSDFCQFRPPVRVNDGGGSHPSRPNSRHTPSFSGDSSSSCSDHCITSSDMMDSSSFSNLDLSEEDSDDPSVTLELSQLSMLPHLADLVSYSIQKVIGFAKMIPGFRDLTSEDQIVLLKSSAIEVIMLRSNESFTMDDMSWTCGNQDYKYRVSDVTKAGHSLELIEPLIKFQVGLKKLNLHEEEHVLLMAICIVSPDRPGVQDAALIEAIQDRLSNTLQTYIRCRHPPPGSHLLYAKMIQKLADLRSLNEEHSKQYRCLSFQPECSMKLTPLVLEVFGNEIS
# Sequence of Glucocorticoid receptor (Homo sapiens) (P04150 whole entry, looked up): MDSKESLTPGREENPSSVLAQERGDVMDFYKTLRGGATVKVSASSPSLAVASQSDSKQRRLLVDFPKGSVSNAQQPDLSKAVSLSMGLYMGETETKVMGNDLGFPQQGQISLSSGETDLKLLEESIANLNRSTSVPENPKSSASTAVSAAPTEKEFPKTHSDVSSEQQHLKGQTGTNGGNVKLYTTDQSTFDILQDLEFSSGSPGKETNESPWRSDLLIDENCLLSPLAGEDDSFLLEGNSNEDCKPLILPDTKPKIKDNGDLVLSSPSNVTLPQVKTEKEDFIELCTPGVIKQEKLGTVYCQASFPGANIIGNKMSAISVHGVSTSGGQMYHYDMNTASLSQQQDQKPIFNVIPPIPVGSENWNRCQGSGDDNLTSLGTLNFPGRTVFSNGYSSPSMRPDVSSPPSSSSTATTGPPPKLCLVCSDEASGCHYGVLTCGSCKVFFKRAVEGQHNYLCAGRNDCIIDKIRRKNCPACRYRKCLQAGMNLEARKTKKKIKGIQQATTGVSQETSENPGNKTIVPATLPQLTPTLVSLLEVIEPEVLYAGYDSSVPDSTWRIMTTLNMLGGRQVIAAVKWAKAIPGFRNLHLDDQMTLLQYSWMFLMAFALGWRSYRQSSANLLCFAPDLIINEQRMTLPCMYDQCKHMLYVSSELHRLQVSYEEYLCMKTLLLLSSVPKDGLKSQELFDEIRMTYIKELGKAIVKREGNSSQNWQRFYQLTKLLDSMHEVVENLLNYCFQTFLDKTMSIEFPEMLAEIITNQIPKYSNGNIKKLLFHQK
# Sequence of Luciferin 4-monooxygenase (Photinus pyralis) (P08659 whole entry, looked up): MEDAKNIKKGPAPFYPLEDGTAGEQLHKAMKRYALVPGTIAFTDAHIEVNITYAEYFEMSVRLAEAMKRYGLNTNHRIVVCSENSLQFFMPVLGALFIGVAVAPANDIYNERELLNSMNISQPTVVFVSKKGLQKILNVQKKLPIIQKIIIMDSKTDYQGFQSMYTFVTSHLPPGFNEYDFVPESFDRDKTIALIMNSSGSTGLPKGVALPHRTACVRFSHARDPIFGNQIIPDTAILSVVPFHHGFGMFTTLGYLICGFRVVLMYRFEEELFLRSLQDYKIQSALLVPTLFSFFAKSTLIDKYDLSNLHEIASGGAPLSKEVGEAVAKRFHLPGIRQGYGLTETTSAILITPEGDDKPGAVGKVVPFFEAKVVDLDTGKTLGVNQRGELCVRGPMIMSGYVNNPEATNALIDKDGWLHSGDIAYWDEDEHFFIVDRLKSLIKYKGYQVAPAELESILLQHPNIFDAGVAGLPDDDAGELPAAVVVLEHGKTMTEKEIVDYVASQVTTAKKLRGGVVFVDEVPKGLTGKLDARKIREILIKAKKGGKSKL
# Sequence of Retinoic acid receptor RXR-alpha (Homo sapiens) (P19793 whole entry, looked up): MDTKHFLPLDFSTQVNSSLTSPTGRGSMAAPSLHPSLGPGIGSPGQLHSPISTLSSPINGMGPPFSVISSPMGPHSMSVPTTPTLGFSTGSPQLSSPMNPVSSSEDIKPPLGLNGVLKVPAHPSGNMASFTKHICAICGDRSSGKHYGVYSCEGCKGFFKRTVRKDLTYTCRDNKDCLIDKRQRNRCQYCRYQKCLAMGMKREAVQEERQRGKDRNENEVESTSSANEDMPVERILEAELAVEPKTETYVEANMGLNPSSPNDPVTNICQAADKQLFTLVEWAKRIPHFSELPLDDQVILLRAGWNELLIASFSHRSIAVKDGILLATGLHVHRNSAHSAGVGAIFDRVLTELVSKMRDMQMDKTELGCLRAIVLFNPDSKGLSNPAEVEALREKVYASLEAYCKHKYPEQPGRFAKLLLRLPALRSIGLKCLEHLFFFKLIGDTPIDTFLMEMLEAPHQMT
# Sequence of Glutaminase kidney isoform, mitochondrial (Homo sapiens) (O94925 whole entry, looked up, canonical isoform): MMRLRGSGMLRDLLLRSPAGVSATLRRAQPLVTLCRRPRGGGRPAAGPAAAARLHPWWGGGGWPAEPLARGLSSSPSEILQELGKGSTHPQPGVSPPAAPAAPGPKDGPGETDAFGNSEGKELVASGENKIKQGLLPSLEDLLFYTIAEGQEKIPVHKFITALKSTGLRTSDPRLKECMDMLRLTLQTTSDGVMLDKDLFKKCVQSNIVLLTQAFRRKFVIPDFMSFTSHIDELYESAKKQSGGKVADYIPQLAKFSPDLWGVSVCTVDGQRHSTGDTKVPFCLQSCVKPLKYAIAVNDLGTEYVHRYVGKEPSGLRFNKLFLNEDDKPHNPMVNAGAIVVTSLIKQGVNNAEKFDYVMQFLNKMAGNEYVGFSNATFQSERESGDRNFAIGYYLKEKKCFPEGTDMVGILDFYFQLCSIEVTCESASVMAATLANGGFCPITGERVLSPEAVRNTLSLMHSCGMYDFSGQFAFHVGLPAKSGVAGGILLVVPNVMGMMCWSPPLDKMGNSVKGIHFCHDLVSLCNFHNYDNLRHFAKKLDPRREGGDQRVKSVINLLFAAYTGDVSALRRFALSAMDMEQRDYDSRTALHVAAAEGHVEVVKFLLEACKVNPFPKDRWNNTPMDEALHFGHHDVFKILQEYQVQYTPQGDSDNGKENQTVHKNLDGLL
# Sequence of Peroxisome proliferator-activated receptor gamma (Homo sapiens) (P37231 whole entry, looked up): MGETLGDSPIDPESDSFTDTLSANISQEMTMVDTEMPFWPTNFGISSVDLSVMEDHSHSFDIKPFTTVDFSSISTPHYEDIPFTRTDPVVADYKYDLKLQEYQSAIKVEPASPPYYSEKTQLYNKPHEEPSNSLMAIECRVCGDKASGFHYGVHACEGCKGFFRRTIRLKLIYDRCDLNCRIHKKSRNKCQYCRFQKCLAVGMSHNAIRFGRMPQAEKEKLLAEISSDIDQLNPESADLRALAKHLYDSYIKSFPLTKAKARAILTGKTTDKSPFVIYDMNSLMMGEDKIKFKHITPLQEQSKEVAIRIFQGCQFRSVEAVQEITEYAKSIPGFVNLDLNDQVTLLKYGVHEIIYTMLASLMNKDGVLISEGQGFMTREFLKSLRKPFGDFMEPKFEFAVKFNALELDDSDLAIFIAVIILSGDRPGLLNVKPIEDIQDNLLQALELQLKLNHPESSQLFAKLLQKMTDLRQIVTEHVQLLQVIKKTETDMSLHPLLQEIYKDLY
# Sequence of Voltage-gated inwardly rectifying potassium channel KCNH2 (Homo sapiens) (Q12809 whole entry, looked up): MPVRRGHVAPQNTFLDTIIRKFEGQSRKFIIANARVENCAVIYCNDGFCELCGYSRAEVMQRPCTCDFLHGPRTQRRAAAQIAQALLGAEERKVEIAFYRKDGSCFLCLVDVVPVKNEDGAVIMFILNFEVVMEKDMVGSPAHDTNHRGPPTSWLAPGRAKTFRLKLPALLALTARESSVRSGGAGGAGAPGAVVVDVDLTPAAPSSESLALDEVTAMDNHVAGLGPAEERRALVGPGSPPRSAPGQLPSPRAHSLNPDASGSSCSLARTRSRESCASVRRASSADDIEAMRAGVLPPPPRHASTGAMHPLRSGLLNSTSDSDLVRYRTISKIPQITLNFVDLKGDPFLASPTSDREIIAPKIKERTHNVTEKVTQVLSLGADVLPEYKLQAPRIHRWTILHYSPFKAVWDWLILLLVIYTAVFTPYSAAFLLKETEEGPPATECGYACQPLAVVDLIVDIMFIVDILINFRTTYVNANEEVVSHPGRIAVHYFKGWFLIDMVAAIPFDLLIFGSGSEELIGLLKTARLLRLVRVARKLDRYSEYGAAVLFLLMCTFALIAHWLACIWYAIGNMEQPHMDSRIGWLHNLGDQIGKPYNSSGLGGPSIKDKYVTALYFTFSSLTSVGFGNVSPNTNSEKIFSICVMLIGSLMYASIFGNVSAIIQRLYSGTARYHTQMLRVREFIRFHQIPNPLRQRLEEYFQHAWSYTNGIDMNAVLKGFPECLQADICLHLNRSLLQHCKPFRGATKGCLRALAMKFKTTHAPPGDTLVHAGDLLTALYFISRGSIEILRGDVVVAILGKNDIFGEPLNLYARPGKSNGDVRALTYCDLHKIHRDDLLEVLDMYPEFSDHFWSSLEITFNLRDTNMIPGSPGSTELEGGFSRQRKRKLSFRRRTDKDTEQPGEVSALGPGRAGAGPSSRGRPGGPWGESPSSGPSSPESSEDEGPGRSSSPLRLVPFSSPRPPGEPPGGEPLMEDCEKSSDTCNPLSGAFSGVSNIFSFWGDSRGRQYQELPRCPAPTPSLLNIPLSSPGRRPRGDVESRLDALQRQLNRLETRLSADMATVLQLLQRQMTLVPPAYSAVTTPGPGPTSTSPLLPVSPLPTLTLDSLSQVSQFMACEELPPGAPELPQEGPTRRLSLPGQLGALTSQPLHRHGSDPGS
compound,measurement,setting,value
CCCCCCCCCCCC(CC1OC(=O)C1CCCCCC)OC(=O)C(CC(C)C)NC=O (stereo unspecified),outcome,[1],inactive
same,Potency,[2],7.21 µM (active)
same,Potency,[3],12.6 µM (active)
COC1=C(OC)C(=O)C(CC=C(C)CCC=C(C)CCC=C(C)CCC=C(C)CCC=C(C)CCC=C(C)CCC=C(C)CCC=C(C)CCC=C(C)CCC=C(C)C)=C(C)C1=O,outcome,[1],inactive
Cc1cc(O)c2c(c1)C(=O)c1cccc(O)c1C2=O,Potency,[4],inactive
same,max response,[5],-38.7%
same,outcome,[6],inactive
same,outcome,[7],inactive
same,outcome,[8],inactive
same,outcome,[9],inactive
same,outcome,[10],inactive
same,max response,[11],0.103%
same,outcome,[12],inactive
same,max response,[13],-3.99%
same,max response,[14],11.5% (inactive)
same,activity change % (negative = inhibition),[15],3.18% (inactive)
same,outcome,[16],inactive
N[C@H]1CN(c2c(F)cc3c(=O)c(C(=O)O)cn(C4C[C@@H]4F)c3c2Cl)CC12CC2 (stereo partly specified),outcome,[1],inactive
CCCCCCCN(CC)CCCC(O)c1ccc(NS(C)(=O)=O)cc1 (stereo unspecified),outcome,[1],inactive
C[C@]12CC[C@@H]3c4ccc(O)cc4CC[C@H]3[C@H]1CC[C@H]2O,Potency,[4],15.8 µM (active)
same,max response,[5],-15.7%
same,outcome,[6],inactive
same,outcome,[7],inactive
same,outcome,[9],inactive
same,outcome,[10],inactive
same,max response,[11],14%
same,outcome,[12],inactive
same,outcome,[17],inactive
same,max response,[13],6.57%
same,max response,[14],-12.2% (inactive)
same,activity change % (negative = inhibition),[15],-1.66% (inactive)
CC(C=CC1=C(C)CCCC1(C)C)=CC=CC(C)=CC(=O)Nc1ccc(O)cc1,outcome,[10],inactive
same,outcome,[17],inactive
O=C1c2cccc(O)c2C(=O)c2c(O)cc(CO)cc21,Potency,[4],inactive
same,outcome,[8],inactive
same,outcome,[9],inactive
same,outcome,[10],inactive
same,max response,[11],11.8%
same,outcome,[12],inactive
same,outcome,[17],inactive
same,max response,[13],-0.0097%
same,max response,[14],15.1% (inactive)
same,activity change % (negative = inhibition),[15],26.1% (inactive)
O=C1c2c(O)cccc2[C@@H]([C@@H]2O[C@H](CO)[C@@H](O)[C@H](O)[C@H]2O)c2cc(CO)cc(O)c21,outcome,[1],inactive
Nc1nc2c(c(=O)[nH]1)N(C=O)[C@H](CNc1ccc(C(=O)N[C@@H](CCC(=O)O)C(=O)O)cc1)CN2,outcome,[1],inactive
same,outcome,[18],inactive
same,Potency,[2],inactive
same,Potency,[3],inactive
COc1ccc2cc([S+]([O-])Cc3ncc(C)c(OC)c3C)nc2c1,outcome,[19],inactive
same,outcome,[20],inactive
CCC(C(=O)O)C1CCC(C)C(C(C)C(O)C(C)C(=O)C(CC)C2OC3(C=CC(O)[C@@]4(CC[C@](C)(C5CC[C@@](O)(CC)C(C)O5)O4)O3)C(C)CC2C)O1 (stereo partly specified),outcome,[1],inactive
N=c1ccn2c(n1)O[C@H]1[C@@H](O)[C@@H](CO)O[C@H]12,outcome,[16],inactive
COc1cccc2c1C(=O)c1c(O)c3c(c(O)c1C2=O)C[C@@](O)(C(=O)CO)C[C@@H]3O[C@H]1C[C@H](N)[C@H](OC2CCCCO2)[C@H](C)O1 (stereo partly specified),outcome,[18],inactive
same,Potency,[2],inactive
O=C(O)C(=O)Nc1cccc(C2=NN=N[N]2)c1,outcome,[1],inactive
OC[C@@H](O)[C@@H](O)[C@H](O)[C@@H](O)CO,outcome,[7],inactive
same,outcome,[9],inactive
same,outcome,[10],inactive
same,max response,[11],-9.11%
same,outcome,[12],inactive
same,outcome,[17],inactive
same,max response,[13],-4.07%
same,max response,[14],-2% (inactive)
same,activity change % (negative = inhibition),[15],1.79% (inactive)
Cc1onc(-c2ccccc2)c1C(=O)N[C@@H]1C(=O)N2[C@@H](C(=O)O)C(C)(C)S[C@@H]12,outcome,[1],inactive
Nc1ccn(C2CO[C@H](CO)O2)c(=O)n1 (stereo partly specified),outcome,[1],inactive
Nc1ccn(C[C@@H](CO)OCP(=O)(O)O)c(=O)n1,outcome,[1],inactive
OCC(O)C(O)C(O)CO (stereo unspecified),outcome,[1],inactive
same,outcome,[18],inactive
same,Potency,[2],inactive
same,Potency,[3],inactive
CCCCCCCCCCCCCCCC(=O)OC[C@@H](NC(=O)C(Cl)Cl)[C@H](O)c1ccc([N+](=O)[O-])cc1,outcome,[1],inactive
C[C@H]1C[C@H]2[C@@H]3CCC4=CC(=O)C=C[C@]4(C)[C@@H]3C(=O)C[C@]2(C)[C@@]1(O)C(=O)CO,outcome,[1],inactive
CC1(C)[C@H](O[C@H]2O[C@H](C(=O)O)[C@@H](O)[C@H](O)[C@H]2O[C@@H]2O[C@H](C(=O)O)[C@@H](O)[C@H](O)[C@H]2O)CC[C@@]2(C)[C@H]1CC[C@]1(C)[C@H]2C(=O)C=C2[C@H]3C[C@@](C)(C(=O)O)CC[C@]3(C)CC[C@]21C,outcome,[1],inactive
C#CCC(Cc1cnc2nc(N)nc(N)c2n1)c1ccc(C(=O)N[C@@H](CCC(=O)O)C(=O)O)cc1 (stereo partly specified),outcome,[1],inactive
CN[C@H](CC(C)C)C(=O)N[C@H]1C(=O)N[C@@H](CC(N)=O)C(=O)N[C@@H]2C(=O)N[C@H]3C(=O)N[C@H](C(=O)N[C@H](C(=O)O)c4cc(O)cc(O)c4-c4cc3ccc4O)[C@H](O)c3ccc(c(Cl)c3)Oc3cc2cc(c3O[C@@H]2O[C@H](CO)[C@@H](O)[C@H](O)[C@@H]2O[C@H]2C[C@](C)(N)[C@H](O)[C@H](C)O2)Oc2ccc(cc2Cl)[C@H]1O,outcome,[19],inactive
same,outcome,[20],inactive
COc1ccc2c(c1OC)C(=O)OC2[C@H]1c2c(cc3c(c2OC)OCO3)CCN1C (stereo partly specified),outcome,[1],inactive
same,outcome,[18],inactive
same,Potency,[2],inactive
same,Potency,[3],inactive
O=c1[nH]c(=O)n([C@H]2C[C@@H](O)[C@@H](CO)O2)cc1C=CBr,outcome,[19],inactive
same,outcome,[20],inactive
COc1ccc([C@@H]2CNC(=O)C2)cc1OC1CCCC1,outcome,[1],inactive
same,outcome,[18],inactive
same,Potency,[3],inactive

# Source: PubChem BioAssay (NCATS)
